Screen size: about 69,000 compounds; about 8,600 (12%) showed an effect of 50% or more. The entries come from a sample that favours strong results as a whole.
Tested on: Plasmodium berghei
Assay: Screen against P. berghei liver stage (PbLuc), transformed with Luciferase, at 10uM
Type: functional, HepG2
Settings: tested at 10 uM

Row | Structure (SMILES) | INHIBITION
1 | CC1c2ncc(COCC3CCOCC3)n2CCN1Cc1cccnc1 (centres undefined) | 12.1%
2 | COc1ccc(F)c(F)c1C(=O)N1C[C@@H](CN(C)CCO)[C@@H](CO)C1 | -1.38%
3 | O=c1[nH]c2cn(-c3cccc(F)c3)c(=O)n2n1Cc1ccc(Cl)cc1 | 28.7%
4 | Cc1nccn1-c1ccc(CNS(=O)(=O)N2CCCC(C)C2)cn1 (centres undefined) | 37.7%
5 | CCn1ccnc1CN1CCN(Cc2ccc(C#N)cc2)CC1 | 48.1%
6 | CC(C)(C)c1nc(CN2CCOC(Cn3cccn3)C2)no1 (centres undefined) | -29.1%
7 | CC(C)C(=O)N1CCC(C)(c2cc[nH]n2)CC1 | -16.9%
8 | CC(=O)N(Cc1ncc(C)o1)C1CCN(CCc2cccs2)C1 (centres undefined) | 12.7%
9 | CSc1ncccc1C(=O)N1C[C@@H]2CC[C@H]1CN(CC(=O)N(C)C)C2 | 22.8%
10 | CS(=O)(=O)c1ccc(C(=O)N2CCCC(n3cccn3)C2)cc1 (centres undefined) | 18.8%
11 | O=C(c1cccnc1)N1CCC2(CC1)COC(COc1ccccn1)C2 (centres undefined) | -2.25%
12 | Cn1ccc(CN2CCN(CC3CC3)CC2)cc1=O | 21.5%
13 | CS(=O)(=O)N1CCC2(CC1)NCCn1c(-c3ccccc3)cnc12 | -0.554%
14 | Cc1ccc2c(ccn2CC(=O)NC[C@@H]2CCCN3CCCC[C@H]23)c1 | 47.4%
15 | CS(=O)(=O)N1C[C@H]2CCC[C@@]2(COCC2CCOCC2)C1 | 5.36%
16 | CN(CCc1ccccn1)C(=O)C1Cc2ccccc2CN1C (centres undefined) | 20%
17 | CSCCCN1CC[C@@]2(O)CCN(c3ncccn3)C[C@H]2C1 | 38.3%
18 | COc1ccc2c(c1)C(=O)CC1(CCN(Cc3ccc(F)cc3)CC1)O2 | -0.371%
19 | Cc1ccc(C(=O)NCCNCC2CNc3ccnn3C2)cc1 (centres undefined) | 7.67%
20 | O=C(C1CCCC1)N1CCC(C2CCN(Cc3ccc(Cl)cc3)C2)CC1 (centres undefined) | 67.3%
21 | O=C(NCc1ccco1)[C@@H]1CC[C@@H]2[C@@H](CCN2Cc2ccc(F)cc2)O1 | 5.87%
22 | CSc1ccc(C2SCC(=O)Nc3c2c(=O)[nH]n3C2CCOCC2)cc1 (centres undefined) | 52.1%
23 | COCCN1CCCN(C(=O)NC(C)Cn2cccn2)CC1 (centres undefined) | 42.6%
24 | Cc1nc2n(n1)CC(NCc1ccnc(-c3ccccc3)n1)CC2 (centres undefined) | -15%
25 | Cc1cc(C)n(CCNC(=O)c2cc(C3CC3)n[nH]2)n1 | 20.8%
26 | COc1ccc(C2OC(COc3ccc(C)cc3)=NN2C(C)=O)cc1 (centres undefined) | -13.6%

Row | Structure (SMILES) | INHIBITION
27 | CN(C)CCN1C(=O)CCC12CCN(C(=O)CC1CC1)CC2 | -12.2%
28 | Cn1ncc2c(NC3CCC3)nc(-c3ccncc3)nc21 | 33.7%
29 | CN(Cc1ccc2c(c1)OCO2)C(=O)NCCc1cnn(C)c1 | 28.15%
30 | OC(CNc1nc(C2CCCC2)nc2c1CCNCC2)C(F)(F)F (centres undefined) | 52.1%
31 | CN(C)CCN1CCC2[C@@H]1CCN2Cc1ccc2c(c1)OCO2 (some centres undefined) | -9.74%
32 | O=C(NCC(O)COc1ccccc1)Nc1nncs1 (centres undefined) | 53.1%
33 | CN(C)c1ncc(CN2CCOC(C(=O)Nc3ccccc3)C2)cn1 (centres undefined) | 23.9%
34 | Cn1cc(CN2CCC3(CCCN(C(=O)c4cscn4)C3)C2)cn1 (centres undefined) | -68.5%
35 | Fc1ccc(CN2CC[C@H]3O[C@@H](COCC4CCOCC4)CC[C@H]32)cc1 | 56.3%
36 | CC(C1CCN(Cc2c(Cl)ccc(O)c2Cl)CC1)N1CCN(C)CC1 (centres undefined) | 21.145%
37 | Cc1cc(CN2CCN(C(=O)c3ccc(=O)n(C)c3)CC2)no1 | 7.19%
38 | Cn1cnc2ccc(NC(=O)CC3CCN(S(C)(=O)=O)CC3)cc21 | -9.2%
39 | Cc1nn(C)c(C)c1CN(C)C1CCN(c2ncnc3[nH]cnc23)CC1 | 48.9%
40 | CSCCC(C)(O)CNS(=O)(=O)Cc1cccc(C)c1 (centres undefined) | 17%
41 | Cc1cc(Cl)ccc1S(=O)(=O)NCC(C)N1CCN(C)CC1 (centres undefined) | 68.3%
42 | O=C1CNc2ncnc(N3CCN(Cc4ccccc4F)CC3)c2N1 | 39.1%
43 | Brc1cc2c(cc1CN1CCC(N3CCCCC3)CC1)OCCO2 | 77.9%
44 | CNc1cc(C)nc(C2CN(Cc3cc[nH]n3)CCO2)c1 (centres undefined) | 67.7%
45 | CC(=O)N[C@@H]1CN(C(=O)c2cc3ccccc3[nH]2)C[C@H]1c1ccc(C)o1 | 61.2%
46 | Cc1ncsc1CN1C[C@@H](OCC(=O)N(C)C)[C@H]2OCCC[C@H]21 | -31.3%
47 | N#Cc1ccc(C(=O)N2CCCSCC2CN2CCCC2)cc1 (centres undefined) | 40.8%
48 | N#CCCCN1CCCC1Cc1ccccc1 (centres undefined) | 53.6%
49 | COc1ccc2c(c1)ncn2C[C@]1(O)CCCN2CCCC[C@@H]21 | 58.5%
50 | CCc1nnc2n1CCN(C(=O)c1ccnc(N(C)C)c1)C2 | 19.2%
51 | CN(C)C1COC2(CCN(Cc3nccs3)CC2)C1 (centres undefined) | 11.5%
52 | CC(C)n1ccc(C(=O)OCC2CC(=O)N(Cc3ccccc3)C2)n1 (centres undefined) | 1.74%

Row | Structure (SMILES) | INHIBITION
53 | O=C(Cc1cnc(-c2c(Cl)cccc2Cl)s1)N1CCOCC1 | 19.3%
54 | O=c1[nH]c2c(-c3ccccn3)nsc2c(=O)n1C1CCCCC1 | 9.41%
55 | O=C(CCN1C(=O)CC2(CCCC2)C1=O)NCCc1nccs1 | 20%
56 | CC(=O)N1CC(=O)N(c2cccnc2)CC12CCN(Cc1nccs1)C2 (centres undefined) | -3.52%
57 | COCC(=O)N1CC[C@@H](N2CCOCC2)[C@@H]1Cc1cccnc1 | 27.6%
58 | Cc1cc(C2CCCN2Cc2nc3ccccc3o2)on1 (centres undefined) | -12.2%
59 | CCS(=O)(=O)N1CCN(C(C)(C)CO)CC1 | 11%
60 | Cc1cc(C)n(C2CN(c3nc(N)nc4c3CCCC4)C2)n1 | 34.1%
61 | COc1cc(N2C[C@H]3CC[C@@H](C2)N(CC2CCC2)C3=O)ncn1 | 2.15%
62 | O=C(C1CCCc2[nH]ncc21)N1CCCCCC1 (centres undefined) | 46.6%
63 | COCCn1ccnc1C1CCN(C(=O)CSc2nnc(C)o2)CC1 | 7.24%
64 | CCN(CC)CCN(C)Cc1cn(C)nc1-c1ccc2c(c1)OCCO2 | 39.4%
65 | Cc1nc(CN(C)Cc2cc3c(cc2OC(F)F)OCO3)oc1C | 11.3%
66 | CCOCc1cnc2n1CCN(C(=O)c1cn(C)c3ccccc13)C2C (centres undefined) | 57.5%
67 | O=C1CCCN1CCCN1CCCCC1Cn1cncn1 (centres undefined) | 50.4%
68 | CN1CCCN(C(=O)c2nc3c(o2)CN(C(=O)c2cccnc2)C3)CC1 | 1.9%
69 | Cc1ccc(NC(=O)N2CCN(Cc3ccccn3)CC2)cc1Cl | 42.1%
70 | Cc1nn(C)cc1-c1cc(C(F)F)n2nc(CCC(=O)O)nc2n1 | 21.9%
71 | Cc1cc(C(=O)NCC(c2ccccc2Cl)N2CCOCC2)on1 (centres undefined) | 1.7%
72 | O=S(=O)(NCc1ccccc1)N1CCCN(c2ccncc2)CC1 | 71.3%
73 | Cc1ccc(Cl)c(CN2CCC(c3nccn3C(C)C)CC2)c1F | -7.71%
74 | CN1CCN(C(=O)C2CCN(c3cccnn3)CC2)CC1 | -9.32%
75 | CN1CCCC(c2cncc(-c3cccc(C(F)(F)F)c3)n2)C1 (centres undefined) | 66.6%
76 | CC1COCCN1C(=O)NCCn1ccnc1 (centres undefined) | -3.94%
77 | CC(C)c1noc(C(C)N2CCN(Cc3noc(C4CC4)n3)CC2)n1 (centres undefined) | 27.6%
78 | CN(C)C[C@]12COC[C@H]1CN(C(=O)CCc1ccccc1)C2 | 6.66%

Row | Structure (SMILES) | INHIBITION
79 | CCc1nnc2n1CCN(Cc1ncc(-c3ccccc3)o1)C2 | 9.665%
80 | CN1CCCC(CCC(=O)N2CCc3[nH]c(-c4ccccc4)nc3C2)C1 (centres undefined) | 23%
81 | CN(C)C(=O)CN1CCC2(CCCN(c3ncc(F)cn3)C2)C1=O (centres undefined) | 11.3%
82 | Cc1noc(CN(C)C(=O)c2n[nH]c(N)c2-c2ccccc2)n1 | 1.98%
83 | CC(C)c1nnc2n1CCN(C(=O)Cc1csc(C(C)(C)C)n1)C2 | 1.35%
84 | COc1ccc(CCCNCc2c(C)nn(C)c2N(C)C)cc1OC | 45.7%
85 | Cc1cc(NCCCNc2cccnc2)n2nc(C)c(C)c2n1 | 3.945%
86 | CC(C)CN(CCc1ccccc1)Cc1nc2c(cnn2C)c(=O)[nH]1 | 29.2%
87 | NC(=O)c1ccc(N2CCCCC2)c(NC(=O)c2ccc(F)cc2Cl)c1 | 73.2%
88 | COCc1noc(CN2CCCCC2CCc2cccs2)n1 (centres undefined) | 51.2%
89 | CC1c2ncc(Cn3cncn3)n2CCN1C1CCOCC1 (centres undefined) | 2.01%
90 | CN1C(=O)CCC12CCN(Cc1ccco1)CC2 | 16.1%
91 | CN(C)CCOCC1CN(Cc2ccc(F)cc2)Cc2nnn(C)c21 (centres undefined) | 33.2%
92 | Cc1cnc(CN2CCN(C(C)c3nc(C4CC4)no3)CC2)cn1 (centres undefined) | 24.7%
93 | CNc1ccnc(N2CC[C@@](O)(C3CCOCC3)[C@H](C)C2)n1 | 59.3%
94 | O=C([C@H]1CN(Cc2cccnc2)C[C@H]2OCC[C@@H]12)N1CCCO1 | 26.5%
95 | COc1cc(CNC(=O)COC2CCCC2)ccc1O | 9.06%
96 | CC(=O)NCCOc1c(Cl)cccc1Cl | 22%
97 | Cc1nccn1CCN(C)c1cc(C(C)C)nc2ccnn12 | 51.3%
98 | CCOCC(=O)NCC(Cc1cccc(F)c1)N1CCCCC1=O (centres undefined) | 54.1%
99 | Cc1cc(N(C)CCOc2ccccc2F)nc(N)n1 | 65.7%
100 | c1csc(CN2CCc3ncnc(C4CCOC4)c3CC2)c1 (centres undefined) | 33%
101 | Cn1ccnc1-c1cn(CCc2nnc(N)s2)nn1 | 40.2%
102 | Nc1cc(-c2cc(O)cc(C(=O)O)c2)c2cc[nH]c2n1 | 35.4%
103 | Cc1cccc2c1OCCC2NCc1c(C(C)C)nn(C)c1N(C)C (centres undefined) | -41.2%
104 | Cc1nc(CN2CCCn3c(nc(Cn4cncn4)cc3=O)C2)cs1 | 51.2%
